Experimental data from PubChem BioAssay (NCI).
About 79,000 compounds went through this panel and 15% of them were active in at least one assay; those are over-represented in the sample as a whole. Activity calls are given as the source filed them. Cut-off read from the data, not from the text of the source: active = growth inhibition above about 70%; inactive = the rest.

Assay: NCI Yeast Anticancer Drug Screen. Data for the mec2-1 strain (AID 157)
Conditions: S. cerevisiae mec2-1 strain, at 100.0 µM, active compounds read high
Method in brief: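 Mutant yeast (mec2-1) grown with compound; growth inhibition relative to vehicle control reported.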

| SMILES | growth inhibition |
| --- | --- |
| CN(C)c1ccc(C2CC(C)(O)Oc3cc4c(cc32)OCO4)cc1 (stereo not drawn) | 29% (inactive) |
| O=P(NC1CCCCC1)(OCc1ccccc1)OCc1ccccc1 | 11% (inactive) |
| COc1oc(C(=O)NC2CCCCC2)c(-c2ccc(Cl)cc2)c1S(=O)(=O)c1ccccc1 | 88% (active) |
| C[Si](C)(C)/C=C/CCNC(C#N)c1ccccc1 (stereo not drawn) | 95% (active) |
| CCOc1ccc(NC(=O)C2=C(C)NC(C)=C(C(=O)Nc3ccc(OCC)cc3)C2c2cccc([N+](=O)[O-])c2)cc1 | 90% (active) |
| CN(C)CCOC1(Cc2ccc(F)cc2)CCC(C(C)(C)C)CC1 (stereo not drawn) | 98% (active) |
| CC1(C)CC(=O)C(/C=N/c2nc(-c3ccccc3)cs2)=C(O)C1 | 76% (active) |
| CC(=O)Nc1ccc2c(c1)Cc1cc(N=C3C=CC(=O)O3)ccc1-2 | 99% (active) |
| O=C1C=C(Cl)C(=O)C(c2ccc(Cl)cc2)=C1 | 97% (active) |
| CNCCCNc1c2ccccc2nc2cccc([N+](=O)[O-])c12 | 97% (active) |
| CCCCCCCCCCCC(O)S(=O)(=O)O (stereo not drawn) | 74% (active) |
| CC(C)OC(=O)c1ccc(CCc2cc(O)c(Br)cc2O)cc1 | 87% (active) |
| CCc1cc(O)c(Cl)c(C)c1Cl | 73% (active) |
| CSc1nc(C)c(CCOC(C)=O)c(N=P(c2ccccc2)(c2ccccc2)c2ccccc2)n1 | 90% (active) |
| CS(=O)(=O)SCc1ccc([N+](=O)[O-])cc1 | 97% (active) |
| COC1=C(OC)C(=O)C(Sc2ccc3ccccc3c2)=CC1=O | 89% (active) |
| COc1nc2c(c(=O)n1C)N=C(c1ccccc1)[C@H](C(CC(=O)c1ccccc1)c1ccccc1)C(c1ccccc1)N2 (stereo partly drawn) | 34% (inactive) |
| Cc1cc(-c2cc(C)c(O)c(C(C)(C)C)c2)cc(C(C)(C)C)c1O | 55% (inactive) |
| Nc1cc(N)c(N=Nc2cccc3c(S(=O)(=O)O)cccc23)cc1N=Nc1cc([N+](=O)[O-])ccc1O | 17% (inactive) |

| SMILES | growth inhibition |
| --- | --- |
| Nc1ccc(F)cc1S | 98% (active) |
| Brc1ccccc1-c1ncc(-c2ccccc2)o1 | 76% (active) |
| COc1cc(C2SCC(=O)N2c2ccc(-c3ccc(-n4c(-c5ccccc5)nc5ccccc5c4=O)cc3)cc2)ccc1O (stereo not drawn) | 9% (inactive) |
| Nc1ncnc2c1ncn2C1OC(CO)CC1O (stereo not drawn) | 92% (active) |
| COc1cc(CSc2ccc(O)cc2)cc(O)c1O | 0% (inactive) |
| CCOC(=O)C1N=[N+](c2ccccc2)C(=O)/C1=C\n1c(=S)[nH]c2ccc([N+](=O)[O-])cc21 (stereo not drawn) | 9% (inactive) |
| CNC(=O)OCc1c(COC(=O)NC)c2n(c1C)-c1ccc(OC)cc1CCC2 | 99% (active) |
| O=C(NNc1ccccc1)c1ccc(Cl)c(Cl)c1 | 23% (inactive) |
| Cc1ccc(CC2(OCCN(C)C)CCC(C(C)(C)C)CC2)cc1 (stereo not drawn) | 99% (active) |
| C[C@]12CC[C@H](O)CC1=CC[C@@H]1C2CC[C@]2(C)C(=O)NC(=O)CC12 (stereo partly drawn) | 83% (active) |
| CCCC/C=C/C(C)(C(=O)OCC)C(=O)OCC | 25% (inactive) |
| CCc1c(Cl)c(C)cc(O)c1Cl | 93% (active) |
| O=C(/C=C(/c1ccccc1)N1CCCCC1)c1ccccc1 | 82% (active) |
| CCCC(=O)Oc1ccc(/C=N/NC(N)=S)nc1 | 42% (inactive) |
| CCc1nc2ccc(NCCN(C)C)c3c(=O)c4ccccc4n1c23 | 16% (inactive) |
| Cc1sc2ccc3ccccc3c2[n+]1C | 93% (active) |
| COc1c(O)c(C=O)c(Br)c(C=O)c1O | 95% (active) |
| Cc1ccc(Cl)cc1NC(=O)OCCN(C)C(=O)Nc1cc(Cl)ccc1C | -21% (inactive) |
| Cc1nc2ccccc2nc1NNc1ccccc1 | 22% (inactive) |

Assay: NCI Yeast Anticancer Drug Screen. Data for the rad14 strain (AID 159);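 note: 0% = growth of vehicle-treated control cultures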
Conditions: S. cerevisiae rad14 strain growth inhibition; at 1.2 µM; active compounds read high
Method in brief: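 Inhibition of growth is reported for a repair-deficient yeast mutant following compound treatment, calculated relative to cultures that received vehicle.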

| SMILES | growth inhibition |
| --- | --- |
| CN(C)c1ccc(C2CC(C)(O)Oc3cc4c(cc32)OCO4)cc1 (stereo not drawn) | -1% (inactive) |
| O=P(NC1CCCCC1)(OCc1ccccc1)OCc1ccccc1 | -1% (inactive) |
| COc1oc(C(=O)NC2CCCCC2)c(-c2ccc(Cl)cc2)c1S(=O)(=O)c1ccccc1 | -22% (inactive) |
| C[Si](C)(C)/C=C/CCNC(C#N)c1ccccc1 (stereo not drawn) | -6% (inactive) |
| CN(C)CCOC1(Cc2ccc(F)cc2)CCC(C(C)(C)C)CC1 (stereo not drawn) | 6% (inactive) |
| CC1(C)CC(=O)C(/C=N/c2nc(-c3ccccc3)cs2)=C(O)C1 | 3% (inactive) |
| CC(=O)Nc1ccc2c(c1)Cc1cc(N=C3C=CC(=O)O3)ccc1-2 | 12% (inactive) |
| O=C1C=C(Cl)C(=O)C(c2ccc(Cl)cc2)=C1 | 11% (inactive) |
| CNCCCNc1c2ccccc2nc2cccc([N+](=O)[O-])c12 | 84% (active) |
| CCCCCCCCCCCC(O)S(=O)(=O)O (stereo not drawn) | 3% (inactive) |
| CC(C)OC(=O)c1ccc(CCc2cc(O)c(Br)cc2O)cc1 | 43% (inactive) |
| CCc1cc(O)c(Cl)c(C)c1Cl | 9% (inactive) |
| C(=Nc1ccc(-c2cc(-c3ccccc3)nc3ccc4ccccc4c23)cc1)c1ccccc1 | 24% (inactive) |
| CSc1nc(C)c(CCOC(C)=O)c(N=P(c2ccccc2)(c2ccccc2)c2ccccc2)n1 | 9% (inactive) |
| CS(=O)(=O)SCc1ccc([N+](=O)[O-])cc1 | 5% (inactive) |
| COC1=C(OC)C(=O)C(Sc2ccc3ccccc3c2)=CC1=O | -18% (inactive) |
| COc1nc2c(c(=O)n1C)N=C(c1ccccc1)[C@H](C(CC(=O)c1ccccc1)c1ccccc1)C(c1ccccc1)N2 (stereo partly drawn) | -1% (inactive) |
| Nc1cc(N)c(N=Nc2cccc3c(S(=O)(=O)O)cccc23)cc1N=Nc1cc([N+](=O)[O-])ccc1O | -17% (inactive) |

| SMILES | growth inhibition |
| --- | --- |
| Nc1ccc(F)cc1S | -32% (inactive) |
| COc1cc(C2SCC(=O)N2c2ccc(-c3ccc(-n4c(-c5ccccc5)nc5ccccc5c4=O)cc3)cc2)ccc1O (stereo not drawn) | -1% (inactive) |
| Nc1ncnc2c1ncn2C1OC(CO)CC1O (stereo not drawn) | -15% (inactive) |
| COc1cc(CSc2ccc(O)cc2)cc(O)c1O | 1% (inactive) |
| CNC(=O)OCc1c(COC(=O)NC)c2n(c1C)-c1ccc(OC)cc1CCC2 | -36% (inactive) |
| O=C(NNc1ccccc1)c1ccc(Cl)c(Cl)c1 | -2% (inactive) |
| Cc1ccc(CC2(OCCN(C)C)CCC(C(C)(C)C)CC2)cc1 (stereo not drawn) | -7% (inactive) |
| C[C@]12CC[C@H](O)CC1=CC[C@@H]1C2CC[C@]2(C)C(=O)NC(=O)CC12 (stereo partly drawn) | -50% (inactive) |
| CCCC/C=C/C(C)(C(=O)OCC)C(=O)OCC | -5% (inactive) |
| CCc1c(Cl)c(C)cc(O)c1Cl | -8% (inactive) |
| O=C(/C=C(/c1ccccc1)N1CCCCC1)c1ccccc1 | 3% (inactive) |
| CCCC(=O)Oc1ccc(/C=N/NC(N)=S)nc1 | 2% (inactive) |
| CCc1nc2ccc(NCCN(C)C)c3c(=O)c4ccccc4n1c23 | 31% (inactive) |
| Cc1sc2ccc3ccccc3c2[n+]1C | -34% (inactive) |
| COc1c(O)c(C=O)c(Br)c(C=O)c1O | 1% (inactive) |
| Cc1ccc(Cl)cc1NC(=O)OCCN(C)C(=O)Nc1cc(Cl)ccc1C | -26% (inactive) |
| Cc1nc2ccccc2nc1NNc1ccccc1 | -3% (inactive) |
